# The supplement of paper PMC8728848
# Many of the other results were omitted from the sample, so the strongest signals are more common in it than they were.
# What was measured:
# Assay in all cases: glycan array binding signal (z-score within array); higher = stronger binding
# Settings in all cases: glycan notation: IUPAC condensed, linker removed
# Fuc(a1-2)Gal(b1-3)GalNAc = target: Fuc(a1-2)Gal(b1-3)GalNAc
# Summary of the method: (§1)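 Glycan array data were curated from 3228 arrays in the Consortium for Functional Glycomics database and kept only where the protein sequence was available. Glycan names were converted to IUPAC-condensed notation, and columns mapping to the same glycan were averaged. The binding signal is a within-array Z-score, averaged across arrays of the same protein sequence at different concentrations or buffers and across linkers. Negative Z-scores can be read as non-binding.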
# [1] = target: Fuc(a1-2)Gal(b1-3)GlcNAc(b1-3)[Fuc(a1-2)Gal(b1-3)GlcNAc(b1-6)]GalNAc
# Summary of the method: as §1
# [2] = target: Fuc(a1-2)[Gal(a1-3)]Gal(b1-3)GlcNAc(b1-6)GalNAc
# Summary of the method: as §1
# [3] = target: Fuc(a1-2)[Gal(a1-3)]Gal(b1-4)[Fuc(a1-3)]GlcNAc(b1-3)GalNAc
# Summary of the method: as §1
# [4] = target: Fuc(a1-3)[Gal(b1-4)]GlcNAc
# Summary of the method: as §1
# [5] = target: Fuc(a1-3)[Gal(b1-4)]GlcNAc(b1-6)GalNAc
# Summary of the method: as §1
# [6] = target: Fuc(a1-3)[Gal(b1-4)]GlcNAc(b1-6)[Gal(b1-3)GlcNAc(b1-3)]Gal(b1-4)Glc
# Summary of the method: as §1
# [7] = target: Fuc(a1-3)[Gal3S(b1-4)]GlcNAc6S
# Summary of the method: as §1
# Gal(a1-3)Gal(b1-4)Glc = target: Gal(a1-3)Gal(b1-4)Glc
# Summary of the method: as §1
# [8] = target: Gal(b1-3)GalNAc(b1-3)Gal(a1-4)Gal(b1-4)Glc
# Summary of the method: as §1
# [9] = target: Gal(b1-3)[GlcNAc(b1-6)]GalNAc
# Summary of the method: as §1
# [10] = target: Gal(b1-4)GlcNAc(b1-2)Man(a1-3)[GlcNAc(b1-4)][Gal(b1-4)GlcNAc(b1-2)Man(a1-6)]Man(b1-4)GlcNAc(b1-4)GlcNAc
# Summary of the method: as §1
# [11] = target: Gal(b1-4)GlcNAc(b1-2)[Gal(b1-4)GlcNAc(b1-6)]Man(a1-6)[Gal(b1-4)GlcNAc(b1-2)Man(a1-3)]Man(b1-4)GlcNAc(b1-4)GlcNAc
# Summary of the method: as §1
# [12] = target: Gal(b1-4)GlcNAc(b1-2)[Gal(b1-4)GlcNAc(b1-6)]Man(a1-6)[GlcNAc(b1-4)][Gal(b1-4)GlcNAc(b1-2)[Gal(b1-4)GlcNAc(b1-4)]Man(a1-3)]Man(b1-4)GlcNAc(b1-4)[Fuc(a1-6)]GlcNAc
# Summary of the method: as §1
# [13] = target: Gal(b1-4)GlcNAc(b1-3)Gal(b1-4)GlcNAc(b1-2)Man(a1-3)[Gal(b1-4)GlcNAc(b1-3)Gal(b1-4)GlcNAc(b1-2)Man(a1-6)]Man(b1-4)GlcNAc(b1-4)[Fuc(a1-6)]GlcNAc
# Summary of the method: as §1
# [14] = target: Gal(b1-4)GlcNAc(b1-3)Gal(b1-4)GlcNAc(b1-2)[Gal(b1-4)GlcNAc(b1-3)Gal(b1-4)GlcNAc(b1-6)]Man(a1-6)[Gal(b1-4)GlcNAc(b1-3)Gal(b1-4)GlcNAc(b1-2)Man(a1-3)]Man(b1-4)GlcNAc(b1-4)[Fuc(a1-6)]GlcNAc
# Summary of the method: as §1
# [15] = target: Gal(b1-4)GlcNAc(b1-3)Gal(b1-4)GlcNAc(b1-3)Gal(b1-4)GlcNAc(b1-2)Man(a1-3)[Gal(b1-4)GlcNAc(b1-3)Gal(b1-4)GlcNAc(b1-3)Gal(b1-4)GlcNAc(b1-2)Man(a1-6)]Man(b1-4)GlcNAc(b1-4)GlcNAc
# Summary of the method: as §1
# [16] = target: Gal(b1-4)GlcNAc(b1-3)Gal(b1-4)GlcNAc(b1-3)Gal(b1-4)GlcNAc(b1-2)[Gal(b1-4)GlcNAc(b1-3)Gal(b1-4)GlcNAc(b1-3)Gal(b1-4)GlcNAc(b1-6)]Man(a1-6)[Gal(b1-4)GlcNAc(b1-3)Gal(b1-4)GlcNAc(b1-3)Gal(b1-4)GlcNAc(b1-2)Man(a1-3)]Man(b1-4)GlcNAc(b1-4)[Fuc(a1-6)]GlcNAc
# Summary of the method: as §1
# [17] = target: Gal(b1-4)GlcNAc(b1-3)Gal(b1-4)GlcNAc(b1-3)Gal(b1-4)GlcNAc(b1-3)Gal(b1-4)GlcNAc(b1-2)Man(a1-3)[Gal(b1-4)GlcNAc(b1-3)Gal(b1-4)GlcNAc(b1-3)Gal(b1-4)GlcNAc(b1-3)Gal(b1-4)GlcNAc(b1-2)Man(a1-6)]Man(b1-4)GlcNAc(b1-4)[Fuc(a1-6)]GlcNAc
# Summary of the method: as §1
# Gal3S6S(b1-4)GlcNAc6S = target: Gal3S6S(b1-4)GlcNAc6S
# Summary of the method: as §1
# [18] = target: GalNAc(a1-3)GalNAc(b1-3)Gal(a1-4)Gal(b1-4)GlcNAc
# Summary of the method: as §1
# GalNAc(b1-4)Gal(b1-4)Glc = target: GalNAc(b1-4)Gal(b1-4)Glc
# Summary of the method: as §1
# GalNAc(b1-6)GalNAc = target: GalNAc(b1-6)GalNAc
# Summary of the method: as §1
# [19] = target: GlcNAc(a1-4)Gal(b1-4)GlcNAc(b1-3)Gal(b1-4)GlcNAc
# Summary of the method: as §1
# [20] = target: GlcNAc(a1-4)Gal(b1-4)GlcNAc(b1-3)Gal(b1-4)[Fuc(a1-3)]GlcNAc(b1-3)Gal(b1-4)[Fuc(a1-3)]GlcNAc
# Summary of the method: as §1
# [21] = target: GlcNAc(b1-3)Gal(b1-4)GlcNAc(b1-2)Man(a1-3)[GlcNAc(b1-3)Gal(b1-4)GlcNAc(b1-2)Man(a1-6)]Man(b1-4)GlcNAc(b1-4)GlcNAc
# Summary of the method: as §1
# [22] = target: GlcNAc(b1-3)Gal(b1-4)GlcNAc(b1-3)Gal(b1-4)GlcNAc(b1-2)Man(a1-3)[GlcNAc(b1-3)Gal(b1-4)GlcNAc(b1-3)Gal(b1-4)GlcNAc(b1-2)Man(a1-6)]Man(b1-4)GlcNAc(b1-4)GlcNAc
# Summary of the method: as §1
# [23] = target: GlcNAc(b1-3)Gal(b1-4)GlcNAc(b1-3)Gal(b1-4)GlcNAc(b1-2)[GlcNAc(b1-3)Gal(b1-4)GlcNAc(b1-3)Gal(b1-4)GlcNAc(b1-6)]Man(a1-6)[GlcNAc(b1-3)Gal(b1-4)GlcNAc(b1-3)Gal(b1-4)GlcNAc(b1-2)Man(a1-3)]Man(b1-4)GlcNAc(b1-4)[Fuc(a1-6)]GlcNAc
# Summary of the method: as §1
# [24] = target: GlcNAc(b1-3)Gal(b1-4)GlcNAc(b1-3)Gal(b1-4)GlcNAc(b1-3)Gal(b1-4)GlcNAc(b1-2)Man(a1-3)[GlcNAc(b1-3)Gal(b1-4)GlcNAc(b1-3)Gal(b1-4)GlcNAc(b1-3)Gal(b1-4)GlcNAc(b1-2)Man(a1-6)]Man(b1-4)GlcNAc(b1-4)GlcNAc
# Summary of the method: as §1
# [25] = target: GlcNAc(b1-3)Gal(b1-4)GlcNAc(b1-3)Gal(b1-4)GlcNAc(b1-3)Gal(b1-4)GlcNAc(b1-2)Man(a1-3)[GlcNAc(b1-3)Gal(b1-4)GlcNAc(b1-3)Gal(b1-4)GlcNAc(b1-3)Gal(b1-4)GlcNAc(b1-2)Man(a1-6)]Man(b1-4)GlcNAc(b1-4)[Fuc(a1-6)]GlcNAc
# Summary of the method: as §1
# [26] = target: Neu5Ac(a2-3)Gal(b1-4)GlcNAc(b1-3)Gal(b1-4)[Fuc(a1-3)]GlcNAc
# Summary of the method: as §1
# [27] = target: Neu5Ac(a2-3)Gal(b1-4)[Fuc(a1-3)]GlcNAc(b1-3)GalNAc
# Summary of the method: as §1
# [28] = target: Neu5Ac(a2-6)Gal(b1-4)GlcNAc(b1-2)Man(a1-3)[Gal(b1-4)GlcNAc(b1-2)Man(a1-6)]Man(b1-4)GlcNAc(b1-4)GlcNAc
# Summary of the method: as §1
# [29] = target: Neu5Ac(a2-6)Gal(b1-4)GlcNAc(b1-2)Man(a1-6)[GlcNAc(b1-2)Man(a1-3)]Man(b1-4)GlcNAc(b1-4)GlcNAc
# Summary of the method: as §1
# [30] = target: Neu5Ac(a2-6)GlcNAc(b1-4)GlcNAc
# Summary of the method: as §1
# [31] = target: Neu5Ac9Ac(a2-6)Gal(b1-4)GlcNAc
# Summary of the method: as §1
Binder,glycan array binding signal (z-score) (Fuc(a1-2)Gal(b1-3)GalNAc),glycan array binding signal (z-score) [1],glycan array binding signal (z-score) [2],glycan array binding signal (z-score) [3],glycan array binding signal (z-score) [4],glycan array binding signal (z-score) [5],glycan array binding signal (z-score) [6],glycan array binding signal (z-score) [7],glycan array binding signal (z-score) (Gal(a1-3)Gal(b1-4)Glc),glycan array binding signal (z-score) [8],glycan array binding signal (z-score) [9],glycan array binding signal (z-score) [10],glycan array binding signal (z-score) [11],glycan array binding signal (z-score) [12],glycan array binding signal (z-score) [13],glycan array binding signal (z-score) [14],glycan array binding signal (z-score) [15],glycan array binding signal (z-score) [16],glycan array binding signal (z-score) [17],glycan array binding signal (z-score) (Gal3S6S(b1-4)GlcNAc6S),glycan array binding signal (z-score) [18],glycan array binding signal (z-score) (GalNAc(b1-4)Gal(b1-4)Glc),glycan array binding signal (z-score) (GalNAc(b1-6)GalNAc),glycan array binding signal (z-score) [19],glycan array binding signal (z-score) [20],glycan array binding signal (z-score) [21],glycan array binding signal (z-score) [22],glycan array binding signal (z-score) [23],glycan array binding signal (z-score) [24],glycan array binding signal (z-score) [25],glycan array binding signal (z-score) [26],glycan array binding signal (z-score) [27],glycan array binding signal (z-score) [28],glycan array binding signal (z-score) [29],glycan array binding signal (z-score) [30],glycan array binding signal (z-score) [31]
BIp1-His (Cryptococcus neoformans) (protein) MFTKIFVALFAATAVLSAPVESAEKRITHTGRATFYSPSVGIGACGWQNTDEELVVALNAPQYALNADHNCGQSVRITNEQNGNQEIAKVVDLCPGCNDGDLDMSPALFGALNNNDFDQGVFPISWNFLPRDDTSSSN,-0.387,-0.401,-0.487,0.249,0.066,-0.576,-0.013,-0.121,-0.171,0.446,0.127,-0.105,0.266,-0.02,2.12,0.623,1.97,3.26,2.08,1.12,-0.181,0.482,-0.887,-0.297,2.19,-0.301,1.87,2.23,2.51,3.44,–,–,–,–,–,–
"SBD (Rhizopus oryzae), P07683 (protein) ASIPSSASVQLDSYNYDGSTFSGKIYVKNIAYSKKVTVVYADGSDNWNNNGNIIAASFSGPISGSNYEYWTFSASVKGIKEFYIKYEVSGKTYYDNNNSANYQVS",–,–,–,–,–,–,–,–,–,–,–,–,–,–,–,–,–,–,–,–,–,–,–,–,–,–,–,–,–,–,-0.067,3.37,-0.457,0.349,0.158,-0.195
